# High-throughput results as filed in PubChem BioAssay.
# SMN2 splice up: enhancers of SMN2 splice variant expression; AID 1458; Potency, µM (top dose mostly 46.1 µM), inactives show top-dose activity change, positive = activation, usual class: activators; 2.8% of 210,000 active; HEK293 SMN2-luciferase splicing reporter, luminescence, 30-36 h; note: % of control where 0% means no effect; nearly all actives have a fitted effect of over 55% in size
#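 HEK293 cells carry an SMN2 minigene-luciferase reporter in which exon 7 inclusion puts luciferase in frame. Cells were seeded at 2000 cells/well, attached for 10-12 hours, then exposed to compounds for 30-36 hours at 37C before ONE-Glo luminescence.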
# Rab9 promoter act: Rab9 promoter activation; Huh7 Rab9 promoter-luciferase reporter, luminescence, 24 h; Potency, µM (highest dose often 9.22 µM), inactives show at the highest dose activation, negative = inhibition, usual class: activators; 2.8% of 320,000 active; AID 485297; note: % of control where 0% means no effect; nearly all actives have a fitted effect of over 60% in size
#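 Cell-based reporter: Huh7 stable for Rab9 promoter-driven luciferase, plated in reduced-serum medium with 10% FBS at 1500 cells/well, compound-treated 24 h at 37 °C, luminescence read after 10 min reagent.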
# FLuc modulator: counter-screen for miR-21 project: firefly luciferase inhibitors or activators. P08659. purified FLuc, Km substrates, luminescence inhibition. Potency, µM (titrated, usually from 57.5 µM), for the others: top-dose activity change, negative = inhibition, hits mostly inhibitors. 6.9% of 360,000 active;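 note: plate controls were vehicle for no effect and reference inhibitor for full effect; nearly all actives have a fitted effect of over 55% in size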
# Target sequence (P08659 whole entry, looked up): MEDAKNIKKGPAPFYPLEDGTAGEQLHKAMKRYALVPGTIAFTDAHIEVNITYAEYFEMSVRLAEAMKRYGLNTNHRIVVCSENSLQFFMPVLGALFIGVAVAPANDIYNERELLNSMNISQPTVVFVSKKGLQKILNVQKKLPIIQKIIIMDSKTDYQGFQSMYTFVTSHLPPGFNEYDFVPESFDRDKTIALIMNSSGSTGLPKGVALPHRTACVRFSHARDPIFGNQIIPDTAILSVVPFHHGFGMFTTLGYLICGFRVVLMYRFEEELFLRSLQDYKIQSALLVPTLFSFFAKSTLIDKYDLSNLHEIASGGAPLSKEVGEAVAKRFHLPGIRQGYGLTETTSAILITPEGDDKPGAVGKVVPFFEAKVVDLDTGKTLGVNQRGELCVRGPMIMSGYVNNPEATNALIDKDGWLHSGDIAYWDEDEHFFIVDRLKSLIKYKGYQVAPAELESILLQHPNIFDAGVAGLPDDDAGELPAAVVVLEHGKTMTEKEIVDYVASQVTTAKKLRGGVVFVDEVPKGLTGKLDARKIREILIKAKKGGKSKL
#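 Biochemical qHTS of compounds, final roughly 60 µM downward over six points, against 10 nM purified firefly luciferase using Km concentrations of substrates (10 uM D-luciferin, 10 uM ATP) in Tris acetate pH 7.5 buffer; luminescence output.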
# Luc counter: blocks Kinase-Glo luciferase, a counter-screen artifact; Kinase-Glo luciferase, ATP luminescence, 8 min; Potency, µM (highest dose often 38.3 µM), for inactives: top-dose activity change, negative = inhibition, hits mostly inhibitors; 0.28% of 200,000 active; AID 1379; note: % is set by controls: 0 for no effect and ±100 for the full control effect; nearly all actives have a fitted effect of over 60% in size
#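 Luminescence was the read-out, taken after 8-minute incubation at ambient temperature. Luciferase turned over luciferin with 10 uM ATP in imidazole pH 7.2 buffer containing KCl, MgCl2, Tween 20 and BSA.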
# NPC1 promoter act: NPC1 promoter activation | Huh7 NPC1 promoter luciferase reporter, 24 h | Potency, µM (highest dose often 9.22 µM), inactives show top-dose activation, hits mostly activators | 2.4% of 320,000 active | AID 485313; note: % of control where 0% means no effect; nearly all actives have a fitted effect of over 60% in size
#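 Huh7 reporter cells (NPC1 promoter driving luciferase) are dosed with compound for 24 h at 37 °C, 5% CO2; luciferase detection reagent is then added and luminescence measured after 10 min at ambient temperature.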
# ELG1 genotoxic: inducers of genotoxicity in HEK293T ELG1-luciferase cells; 1.3% of 330,000 active; Potency, µM (titrated, usually from 46 µM), inactives show at the highest dose activity change, positive = activation, most hits filed as activators; AID 504466; HEK293T ELG1-luciferase reporter, luminescence, 16 h; note: % of control where 0% means no effect; nearly all actives have a fitted effect of over 60% in size
#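 Genotoxic stress is detected as increased luminescence from luciferase-tagged ELG1 in HEK293T cells, measured with ONE-Glo after a 16 hr treatment at 37 °C.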
# Numbers without * were called inactive; ? = inconclusive; nt = no result given; [ ] = remark or other dose. Compounds with a hit are over-represented: about 7.4% of the library has one in this group of screens. Calls come from the whole dose curve; as a rule, active = well fitted curve in the direction sought with a large enough effect; inconclusive = small, poorly fitted or top-dose-only effect, or another doubt; inactive = no such curve, though single readings can be large; an effect the other way counts as inactive or inconclusive. Potency is the fitted concentration of half-maximal effect.
SMILES,SMN2 splice up,Rab9 promoter act,FLuc modulator,Luc counter,NPC1 promoter act,ELG1 genotoxic
Cc1cc(C)n(-c2ccc(NC(=O)C3CCCCN3C(=O)c3ccc(C)s3)cc2)n1 (stereo not drawn),nt,2%,0%,nt,0%,-5%
COc1ccc(C(=O)Oc2ccc(C(=S)N3CCOCC3)cc2)cc1,nt,-4%,21µM*,-1%,-3%,0%
CCOC(=O)CN(C(=O)CNC(=O)c1cccs1)C(C(=O)NC1CCCC1)c1ccncc1 (stereo not drawn),-8%,1%,0%,-2%,1%,-2%
c1ccc([C@H]2CN3C(=N2)Sc2ccccc23)cc1,nt,2%,0.48µM*,nt,?,?
Cc1cc(N=NC(=O)c2ccccc2O)c2ccccc2c1O,-10%,3.2µM*,11µM*,-6%,?,-7%
Cc1cc(C(=O)Nc2ccc([N+](=O)[O-])cn2)cs1,nt,3.5µM*,11µM*,nt,2.5µM*,9.2µM*
COc1ccc(/C=C/C(=O)NCC(=O)N2CCC(N(C)CCN3CCOCC3)CC2)cc1OC,-7%,2%,2%,1%,-1%,-12%
Cn1ncc(S(=O)(=O)Cc2ccccc2)c(Br)c1=O,nt,-3%[46.1 µM],nt,nt,-15%[46.1 µM],nt
CC(=O)Nc1ccc(NC(=O)CSc2nnc(NC(=O)c3ccco3)s2)cc1,nt,16%,17µM*,nt,8%,6%
O=C(Nc1ccc(F)cc1)c1oc2ccccc2c1NC(=O)C1CCCCC1,-3%,nt,-3%,nt,nt,nt
COc1ccc(C(=O)NCCn2cc(SCC(=O)NCC3CCCO3)c3ccccc32)cc1 (stereo not drawn),nt,-1%,-12%,nt,1%,-4%
CN1C(=O)C2(N=c3ccccc3=N2)c2ccccc21,-1%,25%,-16%,-1%,6%,8%
Cc1cc(NC(=O)CSc2nccn2C)no1,14%,-2%,2%,2%,1%,0%
COc1ccccc1N1CCN(C(=O)c2ccc3[nH]c4c(c3c2)CC(C)CC4)CC1 (stereo not drawn),6%,1%,19µM*,1%,-3%,-8%
O=S1(=O)CCN2C(=N1)Sc1c2ccc2c1CCCC2,8%,17%,15µM*,-4%,16%,?
O=C(CNC(=O)c1cccc(Cl)c1)NCCCSc1ccccc1,nt,0%,-9%,nt,0%,-4%
O=C(Nc1ccc2c(c1)OCO2)c1cc2nc(C3CC3)cc(C(F)(F)F)n2n1,-17%,17%,-16%,-2%,15%,6%
CC1CCCN(c2ncnc3c2cnn3-c2ccccc2)C1 (stereo not drawn),nt,0.14µM*,0.19µM*,nt,0.35µM*,?
CC1=C(C(N)=O)C(c2ccc(C)cc2)n2nc(SCc3ccccc3F)nc2N1 (stereo not drawn),1%,nt,6%,nt,nt,nt
CC(C)c1cc(C(=O)N/N=C/c2ccco2)n[nH]1,16µM*,?,17µM*,-10%,?,?
O=C(Nc1cc(S(=O)(=O)N2CCOCC2)ccc1N1CCOCC1)c1cc2c(s1)CCC2,nt,-9%,-1%,nt,-2%,-5%
CC1CCC/C(=C(\C#N)c2nc(-c3cc4ccccc4oc3=O)cs2)C1 (stereo not drawn),-12%,1.8µM*,1.7µM*,1%,2.5µM*,?
COc1ccc(C(=O)Nc2ccc(C(F)(F)F)n(C)c2=O)cc1,14µM*,2.2µM*,?,5%,2.8µM*,?
O=c1cc(-c2ccccc2)oc2cc(O)c(O)cc12,?,nt,nt,-13%,nt,nt
CCOC(=O)C1CCCN(C(=O)CN2C(=O)/C(=C/c3ccc(OC)cc3)Oc3ccccc32)C1 (stereo not drawn),-50%,-1%,15µM*,-5%,0%,-15%
SMILES,SMN2 splice up,Rab9 promoter act,FLuc modulator,Luc counter,NPC1 promoter act,ELG1 genotoxic
O=C(NCc1nc2ccccc2[nH]1)C1=C[C@H](c2coc3ccccc3c2=O)C[C@H](OCc2ccc(CO)cc2)O1,nt,0%,?,nt,-2%,-12%
N#C/C(=C\c1ccc(OC(F)F)cc1)C(=O)N1CCCCC1,nt,-6%,13µM*,nt,0%,15%
Cc1sc2nc(-c3ccncc3)[nH]c(=O)c2c1-c1ccccc1,-5%,-12%,-14%,1%,1%,6%
Cn1nc(C(F)(F)F)c(/C=N/OC(=O)c2ccccc2)c1Cl,-6%,-7%,?,-1%,-2%,1%
Cc1c2oc3c(C)ccc(C(=O)N[C@@H]4C(=O)N[C@@H](C(C)C)C(=O)N5CCC[C@@H]5C(=O)N(C)CC(=O)N(C)[C@@H](C(C)C)C(=O)O[C@H]4C)c3nc-2c(C(=O)N[C@@H]2C(=O)N[C@@H](C(C)C)C(=O)N3CCC[C@@H]3C(=O)N(C)CC(=O)N(C)[C@@H](C(C)C)C(=O)O[C@H]2C)c(N)c1=O,nt,nt,nt,5%,nt,nt
Cc1ccc(C(=O)NN2C(=O)/C(=C/c3cn(C)c4ccccc34)SC2=S)cc1,10%,8%,?,1%,14%,-4%
CCn1c(SCC(=O)Nc2ccccc2Cl)nnc1C1CC1,nt,-1%,1%,nt,-5%,7%
O=C(N/N=C/c1ccccc1)c1ccc2c(c1)OCO2,nt,0.4µM*,?,nt,0.56µM*,?
CCN1C(=O)C(=O)N(CC(=O)N2CCN(c3ccccc3)CC2)C1=O,nt,-3%,5%,nt,1%,3%
COc1cc(SC)ccc1C(=O)NCC1CCCO1 (stereo not drawn),1%,3%,-1%,-4%,14%,-2%
CC(=O)N1CCN(c2ccc(NC(=O)c3ccc4c(c3)OCCO4)cc2Cl)CC1,nt,-1%,6µM*,-1%,9%,-7%
COc1cc(-c2cc(-c3ccc(F)cc3)nc(N)c2C#N)ccc1O,nt,-19%,5%,-6%,-7%,6%
CCOC(=O)N/N=C\c1ccc(OC/C=C/c2ccccc2)cc1,nt,-3%,-10%,nt,-5%,3%
CCCCn1c(C)cc2c(c1=O)[C@H]1O[C@](CCCC)(Cc3c1ccc1ccccc31)O2,nt,-8%[1.84 µM],1%[11.5 µM],nt,-4%[1.84 µM],nt
Cc1ccc(NC(=O)Nc2ccc3snnc3c2)cc1C,1%,nt,24µM*,nt,nt,nt
C=CCN1C(=O)S/C(=C\c2ccc(N3CCOCC3)cc2C)C1=O,nt,3.5µM*,6µM*,-2%,?,?
COc1cc(CN2CCNC(=O)C2CC(=O)N(Cc2nccn2C)C(C)C)cc(OC)c1 (stereo not drawn),nt,-1%,-3%,nt,-1%,2%
Cc1ccc(-c2nnc(Nc3ccc4c(c3)OCO4)c3ccccc23)cc1S(N)(=O)=O,-26%,-1%,24µM*,1%,3%,-3%
CCc1ccc(NC(=O)c2ccc3c(O)c(S(=O)(=O)c4ccccc4)c(=O)[nH]c3c2)cc1,nt,nt,4.3µM*,nt,nt,nt
CCCCNC(=S)N1CCN(c2nc3ccccc3s2)CC1,nt,-14%,1%,-1%,0%,-5%
CCOc1ccc2cc(C#N)c(SCC(=O)N3CCOCC3)nc2c1,36%,4µM*,?,19%,4µM*,2.6µM*
Nc1c(C(=O)Nc2ccc3c(c2)OCCO3)nnn1Cc1cccc(F)c1,nt,3.2µM*,?,nt,3.5µM*,?
O=c1ccc2[n+]([O-])c3ccc(O)cc3oc-2c1,nt,0%,15µM*,nt,2%,-10%
N#Cc1cc2c(nc1Cl)CCC2,nt,-2%,0%,nt,-6%,0%
O=C(Nc1ccccc1)c1ccc(-c2ccc([N+](=O)[O-])cc2)o1,nt,22%,13µM*,nt,?,14%
